Experimental data published in PubChem BioAssay AID652017 (The Scripps Research Institute Molecular Screening Center, 2013).
Among all 370,000 compounds or so, about 3,800 (1%) were called active. This is one part of a sample in which actives are shown more often than they occur. No stated cut-off is given here; in the data, active means activation above about 7.8%; inactive means the rest.

assay: SMARCA2 (BRM) function activators, primary screen, cell-based, luminescence, high throughput (AID 652017); details: MG213 cells, MMTV-luciferase reporter, dexamethasone, overnight; at 9.1 µM; hits give high values;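 further: 0% = vehicle wells and 100% = reference activator wells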

activation, active:
O=[N+]([O-])c1ccc2c(c1)Nc1nc3ccccc3nc1N2 15.2%, Cc1ccccc1C1=N/C(=C/c2cccnc2)C(=O)O1 10.3%, CN(C)S(=O)(=O)c1ccc2oc(SCC(=O)Nc3ccccc3F)nc2c1 12%, COc1ccc(C(CNC(=O)c2ccc(S(=O)(=O)Nc3ccccc3F)cc2)N(C)C)cc1 (configuration not stated) 8.4%, O=C(NCC1CCCO1)c1cc2c(s1)CCCC2 (configuration not stated) 10.9%, Cc1ccc(C(=O)Nc2nc3ccc(Cl)cc3s2)o1 12.3%, Cc1cc(=O)[nH]c(N/N=C/c2ccc3c(c2)OCCO3)n1 8.3%, CCc1ccc(NC2Nc3cc(C)nn3S2)cc1 (configuration not stated) 8.13%, COc1ccc(/C=N/NC(=O)c2cc(-c3cccc(C)c3)nc3ccccc23)cc1O 8.84%, CCOc1cccc2c1OC1(CCCCC1)N1N=C(c3cccnc3)CC21 (configuration not stated) 8%, FC(F)(F)c1cccc(-c2nc3ccccc3n2C(c2ccccc2)c2nc3ccccc3[nH]2)c1 (configuration not stated) 9.93%, CC(=O)c1sc(N/N=C\c2ccc(C)cc2)nc1C 13.4%, CCN(CC)CCNC(=O)c1sc2ncn(CC(=O)Nc3ccc(C)c(Cl)c3)c(=O)c2c1C 7.84%, CN(C)C(=S)N=c1ssc(=S)n1Cc1ccco1 8.22%, CCOc1cc(NC(=S)NCCCOC)c(OCC)cc1NC(=O)c1ccco1 9.88%, COc1cccc(C(=O)Nc2nc3ccc(S(C)(=O)=O)cc3s2)c1 8.68%

activation, inactive:
CCN(CC)CCCNC(=O)Cn1cnc2sc(C)c(S(=O)(=O)N3CCN(c4ncccn4)CC3)c2c1=O -0.93%, CCCC[C@H](C(=O)N(CC)c1ccccc1)[C@@H](O)c1ccc2ccccc2c1 -2.79%, CCOC(=O)[C@]12CCCCC/C=C\1N(Cc1ccc(OC)cc1)C(=O)[C@H]2CC(=O)NCc1ccc(C)o1 -0.44%, CC1Cc2ccccc2N1C(=O)CSc1nc2ccccc2o1 (configuration not stated) 1.43%, COc1ccc(OC)c(NC(=O)c2cccc(S(=O)(=O)N3CCN(C(C)=O)CC3)c2)c1 -1.12%, CCOC(=O)[C@]12CCCC3=C1N(CCC3)C(=O)[C@@H](CC(=O)NCC13CC4CC(CC(C4)C1)C3)C2 -3%, CC(=O)O[C@@]1(C(C)=O)CCC2[C@H]3C=C(C)C4=CC(=O)CC[C@@]4(C)C3CC[C@]21C (some centres not stated) -9.82%, Cc1cccc(C)c1NC(=O)c1ccc(CN2CCc3ccccc3C2)cc1 -1.14%, CCN(CC)C(=O)CC[C@H]1CC[C@]2(CCCN(Cc3ccc(Cl)cc3)C2)O1 -0.46%, CCOC(=O)N1CCN(Cc2nc3cc(NC(=O)CC)ccc3n2CC)CC1 -1.94%, O=C(Cc1ccc([N+](=O)[O-])cc1)NCCc1ccc2c(c1)OCO2 4.55%, COc1ccc(-n2c(SCC(=O)Nc3ccc(C)c(Cl)c3)nc3ccccc3c2=O)cc1 -5.45%, COc1ccc(-c2cc(-c3nnc(SCc4ccc([N+](=O)[O-])cc4)n3N)[nH]n2)cc1 -5.07%, CSCCC(C(=O)NC(C)(C)C)n1c(-c2ccccc2)nc2ccccc21 (configuration not stated) -3.19%, Cc1nn(C(C)C(=O)NCCC2=CCCCC2)c(=O)c2nn(-c3ccccc3)c(C)c12 (configuration not stated) 0.01%, COc1cc(OC)cc(-c2cc3ccc(F)cc3cn2)c1 7.74%, COc1ccc(-n2c(COc3ccc(C)cc3)nnc2SCC(=O)Nc2ccc(Oc3ccccc3)cc2)cc1 -5.92%, N#Cc1cccc(NC(=O)COC(=O)c2ccccc2C(=O)c2ccc(Cl)c([N+](=O)[O-])c2)c1 6.3%, CC(CCN1CCC(C(O)(c2ccccc2)c2ccccc2)CC1)Oc1ccc([N+](=O)[O-])cc1Cl (configuration not stated) 5.01%, O=C(OC12CCCN(C1)/C(=C/c1cccnc1)C2)C1CCCC1 (configuration not stated) -1.64%, COc1cccc(CNC(=O)[C@H]2CCCN2C(=O)[C@H]2CCCN2C(=O)C2CCCCC2)c1 -3.87%, CC1(C(=O)NCc2ccccc2)CSCC(=O)N1CCCN1CCOCC1 (configuration not stated) -6.77%, CN(C)c1ccc(NC(=O)NC2CCCCN(Cc3ccc(Cl)cc3)C2=O)cc1 (configuration not stated) -1.53%, CC1CCCCC1NC(=O)CCS(=O)(=O)c1ccc2c(c1)NC(=O)CO2 (configuration not stated) -2.77%, Cc1sc2ncnc(N3CCC(C(=O)Nc4nc5ccc(Cl)cc5s4)CC3)c2c1C 4.88%, CCC(NC(=O)C1C2C=CC3(CN(Cc4ccccc4)C(=O)C13)O2)c1ccccc1 (configuration not stated) -1.92%, COC(=O)C[C@H]1CC[C@H]2[C@H](COc3ccc(NC(=O)C4CC4)cc3C(=O)N2C)O1 -0.29%, CCc1nc2ccc(C(=O)NCCNC(C)=O)cn2c1N(CC)Cc1cccc(Br)c1 -2.59%, O=C(CSc1nnc(COc2ccccc2)n1Cc1ccco1)c1ccc2ccccc2c1 -6.31%, CSc1ccc(C#N)cc1NC(=O)c1ccc(Cl)cc1 -0.91%, O=C(CSc1nc2ccccc2c(=O)n1-c1ccccc1F)N1CCOCC1 -2.52%, Nn1c(SCC(=O)Nc2ccc(S(N)(=O)=O)cc2)nnc1-c1n[nH]c2c1CCC2 0.23%, COc1ccc([C@H]2OC(=O)C[C@H]2C(=O)N2CCN(c3ccccc3F)CC2)cc1OC -3.16%, Cc1ccc(S(=O)(=O)c2c[nH]c3ccc(C)cc3c2=O)cc1 -1.93%, CCN(CC)CCNC(=O)c1ccc(NC(=O)c2c(F)cccc2Cl)cc1 -0.88%, C#CCNC(=O)C[C@H]1C[C@@]2(C(=O)OC)C(=C[C@H](C(C)C)O[C@@H]2C2CC2)N(Cc2ccco2)C1=O -5.88%, N[C@@H](Cc1ccccc1)C(=O)N1CCC[C@@H]1C(=O)N1CCC2CCN(S(=O)(=O)c3ccccc3)CC21 (some centres not stated) -1.95%, CN(C)C(=O)c1cccc(-c2cnc3c(NC=O)cc(-c4ccc(C(=O)N5CCOCC5)cc4)cn23)c1 3.31%, O=C(CCCCO)c1ccc(O)c(Cl)c1 -1.51%, CCCCOCCCNC(=O)C[C@H]1C[C@@]2(C(=O)OC)C(=C[C@H](COCc3ccccc3)O[C@@H]2C)N(Cc2cccc3ccccc23)C1=O -2.77%, C[C@H](C(=O)N(C)c1ccccc1)[C@@H](O)c1ccc2ccccc2c1 -2.92%, CCOc1ccc(NC(=S)N2CCC(N(C)CC3CCCO3)CC2)cc1 (configuration not stated) 4.49%, COc1ccc(C2CC=C(C(=O)O)C(c3ccccc3F)N2S(=O)(=O)c2ccc(C)cc2)cc1OC (configuration not stated) 0.02%, COc1ccc(CSc2nnc(SCC(=O)Nc3ccccc3C(F)(F)F)s2)cc1 -1.77%, Nn1c(SCC(=O)Nc2cccc3ccccc23)nnc1-c1cc(-c2ccc(F)cc2)n[nH]1 -3.63%, COc1ccccc1OCCNC(=O)CCNC(=O)c1ccccc1Cl 0.37%, O=C(O)c1ccc(NC(=O)c2ccc(COc3ccc(Cl)cc3)o2)cc1 -1.89%, COc1ccc(-c2cc(C(=O)NC(Cc3c[nH]c4ccccc34)C(=O)O)c(C)o2)cc1OC (configuration not stated) 3.58%, COc1ccc(NC(=O)Cn2ncn3c(cc4ccccc43)c2=O)c(OC)c1OC 1.32%, Cn1nnnc1NCc1ccc(Cl)c(Cl)c1 -0.94%, O=C(Cn1[nH]c(=O)c2ccccc2c1=O)Nc1cccc(-c2nnc3n2CCCCC3)c1 -0.49%, O=C(Nc1ccc2nc3n(c(=O)c2c1)CCCC3)c1ccc(Cl)nc1 -1.5%, COC(=O)c1cccc(Cn2ccc3ccc(-c4ccc5ccn(C(=O)C6CCCCC6)c5c4)cc32)c1 -0.58%, Cc1ccc(S(=O)(=O)CC(=O)Nc2c(C)n(C)n(-c3ccccc3)c2=O)cc1 -1.75%, O=C(NCCC1=CCCCC1)C1CCN(S(=O)(=O)c2ccc(Cl)s2)CC1 -6.89%, CCn1c(SCC(C)=O)nc2sc3c(c2c1=O)CCCC3 -0.23%, O=C1NC[C@@H](CCCCN2CCN(CCc3ccc(O)cc3)C(=O)C2=O)N(CC2CCCCC2)C1=O 0.65%, C=CCN1C(C(=O)OC)CN(Cc2cn(Cc3ccccc3)nn2)CCS1(=O)=O (configuration not stated) 1.74%, COP(=O)(O)CNC(=O)OCc1ccccc1 -0.59%, O=C(NCc1ccc(Cl)cc1)C1CCCN(c2nc3ccccc3o2)C1 (configuration not stated) -7.39%, COc1ccnc(C(=O)N2CCC(Oc3cccnc3)CC2)c1 3.85%, O=C(O)Cn1c(Cc2ccccc2)nc2ccccc21 -0.68%, Cc1nn(C(C)(C)C)c(OC(=O)CC(C)C)c1S(=O)(=O)c1ccccc1 -0.75%, O=C(Nc1ccc2sc3ccccc3c(=O)c2c1)c1ccccc1Cl 5.49%, COc1ccc(N2CCN(CCNS(=O)(=O)c3ccc(C(C)(C)C)cc3)CC2)cc1 3.29%, COc1ccc(C(=O)OCCN(C)C2CN(Cc3cn(Cc4cccc(C)c4)nn3)S(=O)(=O)C2)cc1OC (configuration not stated) -0.46%, O=C1C2CCCN2C(=O)N1CCCCN1CCN(c2cccc(C(F)(F)F)c2)CC1 (configuration not stated) 2.48%, COCCn1c(C)cc(C(=O)CSc2nc3ccccc3c(=O)n2C(C)COC)c1C (configuration not stated) -2.97%, COc1ccc(C#CCNCc2ccc(OC)cc2OC)cc1 -1.96%, Cc1cc(C)n2c(Nc3c(C)cccc3C)c(CCc3ccccc3)nc2n1 0.46%, CCc1nc2c(OCCOc3ccccc3)cccn2c1N(C)C(=O)c1ccc(OC)cc1 -6.52%
